Consider eleven molecules from PubChem BioAssay (NCATS).

Inconclusive results are not listed. Active and inactive are the calls of the source. Calls follow the shape of the dose curve; as a rule, active = well fitted inhibition curve with a large enough effect; inconclusive = small, poorly fitted or top-dose-only effect; inactive = flat fitted curve, though single readings scatter.

Assay in all cases: qHTS profiling for inhibitors of Plasmodium falciparum proliferation (AID 504749); also: nearly all actives have a fitted effect of over 60% in size
What all share (conditions): P. falciparum in erythrocytes, SYBR Green DNA, 72 h; series mostly up to 28.7 µM
For orientation: In qHTS, concentration-response curves come from the screen itself.

One assay concerns AA1029. The gist of the method: (§1)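 Three-day growth assay of blood-stage parasites in erythrocytes (0.3% parasitemia, 2.5% hematocrit) at 37 C, 5% CO2, quantified by SYBR Green DNA staining after overnight detergent lysis.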
The next assay relates to AS120. An outline of the steps:
as §1

A further assay has as its system C2A. An outline of the steps: as §1
The test system of another assay is CP201. An outline of the steps: as §1
The next assay relates to CP203. The gist of the method:
as §1

Another assay deals with CP237. An outline of the steps:
as §1

A further assay relates to CP250. The gist of the method: as §1
The test system of a further assay is CP256. The gist of the method: as §1
Another assay relates to CP268. The gist of the method:
as §1

In the next assay the test system is CP315. An outline of the steps: as §1
Another assay deals with CP325. The gist of the method: as §1
Another assay deals with DIV30. An outline of the steps:
as §1

Another assay relates to HB3. An outline of the steps:
as §1

The test system of another assay is JCK. An outline of the steps: as §1
The next assay has as its system N140. An outline of the steps: as §1
For another assay, the system named is P94_40. The gist of the method:
as §1

The subject of the next assay is PAD. An outline of the steps: as §1
In the next assay the test system is SC27B. An outline of the steps:
as §1

In a further assay the test system is TAB113. The gist of the method: as §1
Another assay concerns CP305. The gist of the method:
as §1
Potency is read from the fitted curve at half-maximal effect.

`CO/N=C(/C(=O)N[C@@H]1C(=O)N2C(C(=O)O)=C(CSC(=O)c3ccco3)CSC12)c1csc(N)n1` (stereo not given in full): the Potency entry with AA1029, in the assay on AS120, in the assay on C2A, in the assay with CP201, with CP203 and in the assay with CP237 was “inactive” each time. The Potency result in the assay on CP250, in the assay with CP256, with CP268, in the assay on CP315, in the assay on CP325 and in the assay on DIV30 was “inactive” throughout. For the same molecule, the Potency result with HB3, with JCK, with N140, with P94_40, with PAD and with SC27B was “inactive” throughout. Moreover, the Potency entry in the assay with TAB113 was “inactive”.

On to `CC1(C)CC1C(=O)N/C(=C/CCCCSCC(N)C(=O)O)C(=O)O` (stereo not given), for which the Potency result in the assay on AA1029, in the assay on AS120, in the assay on C2A, with CP201, in the assay on CP203 and in the assay on CP237 was “inactive” each time. The Potency entry with CP250, in the assay with CP256, in the assay on CP268, in the assay on CP305, in the assay on CP315 and in the assay on CP325 was “inactive” throughout. The Potency result with DIV30, in the assay on HB3, in the assay on JCK, in the assay with N140, in the assay on P94_40 and in the assay with PAD was “inactive” in each case. For the same molecule, the Potency result in the assay with SC27B and in the assay on TAB113 was “inactive” in each case.

For `CN[C@H](C)CCC=C(C)C`, the Potency was 199 nM (active) in the assay on AA1029; 224 nM (active) in the assay with AS120; 631 nM (active) in the assay with C2A; 2130 nM (active) with CP201; 601 nM (active) in the assay on CP203; 199 nM (active) in the assay with CP237. The Potency in the assay on CP250 was 631 nM (active); in the assay on CP256, 631 nM (active); in the assay with CP268 it was 1510 nM (active); with CP305 it was 1690 nM (active); in the assay on CP315, 849 nM (active); with CP325, 757 nM (active). Also, the Potency in the assay on DIV30 is 135 nM (active); with HB3, 199 nM (active); in the assay with JCK, 355 nM (active); with N140, 112 nM (active); with P94_40 it was 178 nM (active); in the assay on PAD, 178 nM (active). Also, the Potency is 355 nM (active) with SC27B and 178 nM (active) with TAB113.

Regarding `C[C@@H]1CCN(C(=O)[C@H](CCCNC(=N)N)NS(=O)(=O)c2cccc3c2NC[C@H](C)C3)[C@@H](C(=O)O)C1`, the Potency entry with AA1029, with AS120, in the assay on C2A, with CP201, in the assay with CP237 and in the assay on CP250 was “inactive” throughout. Further, the Potency result in the assay on CP256, with CP268, with CP305, in the assay on CP325, with DIV30 and in the assay with HB3 was “inactive” throughout. In addition, the Potency entry in the assay on JCK, in the assay with N140, with P94_40, in the assay on PAD, with SC27B and with TAB113 was “inactive” each time.

Consider `C=C[C@@]1(C)C[C@H](OC(=O)CSC(C)(C)CNC(=O)[C@@H](N)C(C)C)[C@@]2(C)C(C)CC[C@@]3(CCC(=O)[C@@H]32)[C@H](C)[C@H]1O` (stereo not given in full), for which the Potency in the assay with AA1029 was 1580 nM (active); in the assay with AS120, 3550 nM (active); in the assay with C2A, 5010 nM (active); in the assay with CP203, 1070 nM (active); with CP237, 1410 nM (active); in the assay on CP256, 316 nM (active). Moreover, the Potency in the assay on CP268 was 3010 nM (active); in the assay with CP305, 379 nM (active); in the assay on CP315, 2690 nM (active); in the assay on CP325 it was 213 nM (active); in the assay with DIV30 it was 7570 nM (active); in the assay with N140, 1410 nM (active). For the same molecule, the Potency in the assay with P94_40 was 1580 nM (active); with PAD it was 4470 nM (active); with SC27B it was 5620 nM (active); with TAB113, 5620 nM (active).

For `CC[C@H](C)[C@H]1O[C@]2(CC[C@@H]1C)C[C@@H]1C[C@@H](C/C=C(\C)[C@H](O[C@@H]3C[C@H](OC)[C@H](O[C@@H]4C[C@H](OC)[C@@H](O)[C@H](C)O4)[C@H](C)O3)[C@@H](C)/C=C/C=C3\CO[C@@H]4[C@H](O)C(C)=C[C@@H](C(=O)O1)[C@]34O)O2`, the Potency was 1000 nM (active) in the assay on AA1029; 1000 nM (active) with AS120; 1410 nM (active) with C2A; 1510 nM (active) in the assay on CP201; 1510 nM (active) in the assay on CP203; 2240 nM (active) with CP237. The Potency in the assay with CP250 was 891 nM (active); in the assay on CP256, 708 nM (active); with CP268, 1690 nM (active); with CP305, 1690 nM (active); with CP325, 1350 nM (active); with HB3, 2000 nM (active). The Potency with JCK is 15800 nM (active); in the assay on N140, 1000 nM (active); with P94_40, 1120 nM (active); in the assay on PAD, 1410 nM (active); with SC27B, 1000 nM (active); with TAB113, 891 nM (active).

As for `OCC(CO)NC1C[C@](O)(CO)[C@@H](O)[C@H](O)[C@H]1O` (stereo not given in full), the Potency entry in the assay on AA1029, in the assay on AS120, with C2A, in the assay on CP201, in the assay with CP203 and with CP237 was “inactive” each time. The Potency result in the assay on CP250, with CP256, in the assay on CP268, in the assay with CP305, in the assay on CP315 and in the assay on CP325 was “inactive” each time. Besides, the Potency entry in the assay with DIV30, in the assay on HB3, in the assay with JCK, in the assay with N140, with P94_40 and in the assay with PAD was “inactive” throughout. For the same molecule, the Potency result in the assay on SC27B and in the assay on TAB113 was “inactive” each time.

Take `CCCCC(=O)O[C@]1(C(=O)CO)CCC2C3CCC4=CC(=O)CCC4(C)C3C(O)CC21C` (stereo not given in full): the Potency result with AA1029, in the assay on AS120, with C2A, with CP201, with CP203 and with CP237 was “inactive” each time. Also, the Potency result in the assay with CP250, in the assay on CP256, with CP268, in the assay on CP305, in the assay with CP315 and in the assay with CP325 was “inactive” each time. Also, the Potency result in the assay with DIV30, in the assay on HB3, in the assay on JCK, in the assay with N140, with P94_40 and in the assay with PAD was “inactive” in each case. Further, the Potency result in the assay on SC27B and with TAB113 was “inactive” in each case.

Consider `CC1(C(=O)O)CCC2(C)CCC3(C)C(=CC(=O)C4C5(C)CCC(O)C(C)(C)C5CCC43C)C2C1` (stereo not given), for which the Potency result in the assay on AA1029, in the assay with AS120, in the assay with C2A, in the assay with CP201, in the assay with CP203 and in the assay on CP237 was “inactive” in each case. Also, the Potency result in the assay with CP250, in the assay with CP256, in the assay on CP268, with CP305, in the assay with CP315 and with CP325 was “inactive” each time. For the same molecule, the Potency entry in the assay on DIV30, in the assay with HB3, with JCK, in the assay on N140, with P94_40 and in the assay with PAD was “inactive” each time. Moreover, the Potency result with SC27B and in the assay with TAB113 was “inactive” in each case.

For the molecule `C/C(=C(/CCO)SS/C(CCO)=C(\C)N(C=O)Cc1cnc(C)nc1N)N(C=O)Cc1cnc(C)nc1N`, the Potency result in the assay on AA1029, in the assay on AS120, in the assay with C2A, with CP201, with CP203 and in the assay on CP237 was “inactive” throughout. The Potency entry in the assay on CP250, in the assay on CP256, in the assay with CP268, in the assay with CP305, in the assay with CP315 and in the assay on CP325 was “inactive” throughout. Further, the Potency result in the assay with DIV30, in the assay on HB3, in the assay with JCK, in the assay on N140, in the assay on P94_40 and in the assay with PAD was “inactive” in each case. The Potency result with SC27B and with TAB113 was “inactive” each time.

Turning to `OCC1OC(O)C(O)C(O)C1O` (stereo not given), the Potency result with AA1029, in the assay on AS120, in the assay on C2A, with CP201, in the assay on CP203 and in the assay on CP237 was “inactive” in each case. In addition, the Potency result with CP250, in the assay on CP256, in the assay with CP268, in the assay with CP305, with CP315 and in the assay on DIV30 was “inactive” each time. Also, the Potency entry in the assay with HB3, with JCK, in the assay with N140, in the assay with P94_40, with PAD and with SC27B was “inactive” in each case. In the assay on TAB113, the Potency result is “inactive”.
